# The entries come from a sample that favours hits as a whole.
# 12-LOX inh – ALOX12 (human) lipoxygenase inhibition; purified 12hLO, xylenol orange hydroperoxide absorbance; P18054; hit rate 1.1% among 580,000; Potency, µM (doses to about 108 µM), inactives show at the top dose activity change, negative = inhibition, actives largely listed as inhibitors; AID 1671190; note: potency is the fitted concentration of half-maximal effect
# Target sequence (P18054 whole entry, looked up): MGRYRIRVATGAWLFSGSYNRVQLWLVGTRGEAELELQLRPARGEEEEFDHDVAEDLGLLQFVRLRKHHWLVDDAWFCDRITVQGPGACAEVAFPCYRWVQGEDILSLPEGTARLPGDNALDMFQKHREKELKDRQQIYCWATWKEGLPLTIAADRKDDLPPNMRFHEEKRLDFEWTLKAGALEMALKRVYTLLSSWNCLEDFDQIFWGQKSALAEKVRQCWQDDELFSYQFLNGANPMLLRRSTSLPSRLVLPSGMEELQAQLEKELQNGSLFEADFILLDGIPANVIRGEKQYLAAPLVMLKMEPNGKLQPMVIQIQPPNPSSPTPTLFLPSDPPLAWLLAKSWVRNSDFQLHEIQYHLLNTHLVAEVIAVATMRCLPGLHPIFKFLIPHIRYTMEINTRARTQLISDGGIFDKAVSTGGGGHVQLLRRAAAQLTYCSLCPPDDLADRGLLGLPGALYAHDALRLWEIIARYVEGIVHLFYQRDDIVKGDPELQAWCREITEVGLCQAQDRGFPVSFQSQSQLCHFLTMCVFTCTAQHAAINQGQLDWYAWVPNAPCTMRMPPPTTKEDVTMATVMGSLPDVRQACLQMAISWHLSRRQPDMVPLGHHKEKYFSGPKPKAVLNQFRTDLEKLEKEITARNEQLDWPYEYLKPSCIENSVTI
#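 Hydroperoxide product was detected by ferrous iron/xylenol orange as the 573 to 405 nm absorbance ratio. Arachidonic acid at 40 uM (final) was turned over for 30 min at room temperature by 150 nM human 12hLO, pH 7.0 Hepes buffer, after 15 min compound preincubation.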
# IL-1B inflam inh – inflammasome signaling inhibition, IL-1 beta readout; THP-1 LPS/ATP IL-1B secretion, AlphaLISA, 16 h; stronger effect = lower value; activity change, % at 57.5 µM; hit rate 4.7% among 360,000; AID 743279; in the data active = activity change below about -50%; inconclusive = mostly about -30% to -49%
#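 THP-1 cells pretreated 1 hr with compounds (up to 57.5 uM final), then stimulated with LPS (250 ng/mL final) plus ATP (1.25 mM final); secreted IL-1B measured by AlphaLISA after 16 hr, decreased signal indicating inhibition.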
# TDP1 cell CPT – DT40-hTDP1 cell growth loss with CPT; Potency, µM (top dose mostly 46.2 µM), for the others: at the highest dose activity change, negative = growth inhibition, most hits filed as inhibitors; hit rate 12% among 420,000; AID 686979; chicken DT40 Tdp1-/-;hTDP1 cells + 20 nM CPT, ATP luminescence, 48 h; note: potency is the fitted concentration of half-maximal effect; nearly all actives have a fitted effect of over 55% in size
#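 Cell growth measured by CellTiter-Glo luminescence after a minimum 48 h, 37 C compound exposure with 20 nM CPT in Tdp1-knockout DT40 cells stably expressing hTDP1, seeded 400/well; qHTS titration format.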
# HT1080-NT tox – kills 2HG-producing HT-1080-NT fibrosarcoma cells | hit rate 1.6% among 360,000 | HT-1080-NT fibrosarcoma viability, CellTiter-Glo ATP luminescence, 48 h | Potency, µM (doses to about 46.1 µM), without a hit: top-dose activity, negative = less viability, usual class: cytotoxic;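 note: NT is the 2HG producing partner of a matched IDH1 knockdown line; potency is the fitted concentration of half-maximal effect; 0% = DMSO-treated cells and -100% = media-only wells without cells; nearly all actives have a fitted effect of over 55% in size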
#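 Compounds were tested in concentration-response format on HT-1080-NT cells for 48 hours at 37 degrees C. Cell viability came from CellTiter-Glo luminescence; curves were classified by r2, response magnitude and activity.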
# TDP1 cell noCPT – qHTS for Inhibitors of human tyrosyl-DNA phosphodiesterase 1 (TDP1): qHTS in cells in absence of CPT. DT40 Tdp1-/- hTDP1 cells, no CPT, ATP luminescence, 48 h. Potency, µM (series often up to 46.2 µM), inactives show at the top dose activity change, negative = growth inhibition, most hits filed as inhibitors. hit rate 15% among 420,000; note: potency is the fitted concentration of half-maximal effect; nearly all actives have a fitted effect of over 55% in size
#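 Compound effects on proliferation are scored in DT40 Tdp1-/-;hTDP1 cells in the absence of CPT. ATP levels (CellTiter-Glo luminescence) are recorded after a ≥48 hr, 37 °C incubation.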
# HT1080 IDH1KD tx – kills HT-1080 cells with IDH1 knockdown; HT-1080 IDH1 knockdown viability, ATP luminescence, 48 h; Potency, µM (titrated, usually from 46.1 µM), for the others: at the highest dose activity, negative = toxicity, usual class: cytotoxic; hit rate 2% among 360,000;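 note: potency is the fitted concentration of half-maximal effect; 0% = DMSO wells and -100% = cell-free medium wells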
#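 Luminescent ATP read-out (CellTiter-Glo, 10 min at room temperature) after 48 h compound exposure at 37 °C gave viability of IDH1-knockdown HT-1080 cells. Activity was normalised to DMSO and cell-free wells, then fitted as concentration-response curves.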
# Numbers without * were called inactive; ? = inconclusive; · = not tested or not shown; [ ] = another dose, or the depositor's remark. Unless noted, calls come from the whole dose curve; as a rule, active = well fitted curve in the direction sought with a large enough effect; inconclusive = small, poorly fitted or top-dose-only effect, or another doubt; inactive = no such curve, though single readings can be large; an effect the other way counts as inactive or inconclusive. Unless noted, % is set by controls: 0 for no effect and ±100 for the full control effect.
SMILES,12-LOX inh,IL-1B inflam inh,TDP1 cell CPT,HT1080-NT tox,TDP1 cell noCPT,HT1080 IDH1KD tx
COc1ccc(S(=O)(=O)Nc2nc3ccccc3nc2Nc2cccc(C(F)(F)F)c2)cc1,-18%,·,·,·,·,·
Clc1ccc(CNC2CCN(Cc3ccccc3)CC2)cc1,8.9µM*,-24,-98%,-26%,?,?
Cc1cc(Cl)c2oc(C(=O)N(C)CCc3cnn(C)c3)c(C)c2c1,2%,21,18µM*,-2%,-5%,8%
C=CCN(c1ccc(C(=O)Nc2ccc(NC(C)=O)cc2)cc1)S(C)(=O)=O,4%,28,?,1%,23µM*,-3%
S=C(Nc1cc(Cl)cc(Cl)c1)NC1CCN(Cc2ccccc2)CC1,?,-66*,8.2µM*,16µM*,6.5µM*,?
CCOC(=O)c1nn(-c2ccccc2)c(=O)c2c(N)scc12,35µM*,19,8.2µM*,2%,15µM*,1%
C#CCN(C[C@@H]1[C@@H](OC(=O)NCC2CCCCC2)[C@@H](OC(=O)NCC2CCCCC2)Cn2c(=O)ccc(=O)n21)S(=O)(=O)c1ccc(C)cc1,?,-106*,2.9µM*,5.2µM*,3.3µM*,2.6µM*
COc1ccc(OC)c(CCNC(=O)c2cc3cccc4c3n2CC(C)S4)c1 (stereo unspecified),-25%,·,5.8µM*,·,5.2µM*,·
C/C(=N\NC1=NCCN1)c1ccc(N)c([N+](=O)[O-])c1,-2%,-16,-27%,4%,?,-12%
CN(C)CC(=O)N1c2ccccc2CCc2ccc(NC(=O)c3ccc(N)cc3)cc21,13%,-21,-3%,-5%,-4%,3%
Cc1ccc(C)c(N(C)C(=O)c2cc3c(=O)[nH]c4ccc(C)cc4c3s2)c1,-8%,-3,16µM*,-4%,4.1µM*,6%
COc1ccc(/C=N/Nc2ccc([N+](=O)[O-])cc2S(=O)(=O)N2CCN(C)CC2)cc1,-20%,4,-1%,6%,13%,0%
CCOc1ccc(/C=C(\C#N)C(=O)NC2CC2)c(OCC)c1,-6%,-54*,3%,7%,-29%,0%
Cc1ccc(C)c(NC(=S)NNC(=O)c2csc(C)c2C)c1,-21%,-1,?,13%,?,8%
COc1ccccc1CCNC(=O)c1ccc(NC(=O)CC2SC(N3CCCC3)=NC2=O)cc1 (stereo unspecified),?,8,-17%,1%,-25%,7%
Cc1ccc(C(=O)NC(=S)Nc2ccc(N3CCOCC3)cc2)cc1C,18µM*,0,?,1%,15µM*,1%
COc1ccc(CCN(C)CCc2ccc(OC)c(OC)c2)cc1OC,5%,0,?,1%,-19%,-4%
C[C@@]12C(=O)Nc3ccc(F)cc3C(=O)N1[C@H]1c3ccccc3OC[C@@H]1[C@@H]2c1ccccc1,·,?,?,-10%,-10%,-4%
O=C(Nc1cccc(C(F)(F)F)c1)C1Cc2c(-c3ccccc3)ccnc2O1 (stereo unspecified),?,-3,?,?,26µM*,23µM*
CNc1c(NC(=O)NCCC(C)C)c(=O)oc2ccccc12,-2%,·,·,·,·,·
COc1cc(/C=C/C(=O)Nc2nnc(C(C)(C)C)s2)cc(OC)c1OC,-28%,-9,?,-3%,?,4%
CCCCNC(=O)C1CC(=O)N(c2n[nH]c3cccc(F)c23)C1 (stereo unspecified),51%,·,·,·,·,·
CC(C)CNC(=S)NNC(=O)c1csc2c1CCC(C)C2 (stereo unspecified),?,?,?,?,21µM*,?
COc1ccc([C@H]2C[C@@H](O)[C@@H](O)[C@@H]2NS(=O)(=O)c2ccc(C(F)(F)F)cc2)cc1,0%[176 µM],·,·,·,·,·
